Laboratory results from PubChem BioAssay (NCI).
“And” between values parts separate entries of the source, which are not always exact repeats. Equal entries are not always repeated. About 83,000 compounds went through this panel and 20% of them were active in at least one assay; those are over-represented in the sample as a whole.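 Cell lines were cultured in 96-well plates, exposed to a single compound concentration, and assessed for percent growth 48 hours later.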 The source made the active and inactive calls. Rule for the calls: active = growth percent below 10; inactive = the rest.

Assays:
Assay in all cases: NCI-60 one-dose screen, 48 h (100 = growth as untreated, 0 = no growth, -100 = all killed)
Details in all cases: 10 µM unless noted
NCI-H23 lung = tested on: NCI-H23 lung
NCI-H226 lung = tested on: NCI-H226 lung
NCI-H322M lung = tested on: NCI-H322M lung
HOP-62 NSCLC = tested on: HOP-62 NSCLC
NCI-H460 lung = tested on: NCI-H460 lung
A549/ATCC NSCLC = tested on: A549/ATCC NSCLC
786-0 renal = tested on: 786-0 renal
DU-145 prostate = tested on: DU-145 prostate
K-562 leukemia = tested on: K-562 leukemia
MALME-3M melanoma = tested on: MALME-3M melanoma
MDA-MB-231 breast = tested on: MDA-MB-231 breast
RXF 393 renal = tested on: RXF 393 renal
SF-268 CNS = tested on: SF-268 CNS
SF-295 CNS = tested on: SF-295 CNS
SF-539 CNS = tested on: SF-539 CNS
UACC-257 melanoma = tested on: UACC-257 melanoma
M14 melanoma = tested on: M14 melanoma
HOP-92 NSCLC = tested on: HOP-92 NSCLC
NCI-H522 lung = tested on: NCI-H522 lung
COLO 205 colon = tested on: COLO 205 colon

SMILES	growth (NCI-H23 lung)	growth (NCI-H226 lung)	growth (NCI-H322M lung)	growth (HOP-62 NSCLC)	growth (NCI-H460 lung)	growth (A549/ATCC NSCLC)	growth (786-0 renal)	growth (DU-145 prostate)	growth (K-562 leukemia)	growth (MALME-3M melanoma)	growth (MDA-MB-231 breast)	growth (RXF 393 renal)	growth (SF-268 CNS)	growth (SF-295 CNS)	growth (SF-539 CNS)	growth (UACC-257 melanoma)	growth (M14 melanoma)	growth (HOP-92 NSCLC)	growth (NCI-H522 lung)	growth (COLO 205 colon)
C/C=C(/C)C(=O)O[C@H]1CC[C@@]2(C)[C@@H]3CC[C@H]4[C@]5(O)C[C@H](O)[C@@]6(O)[C@@H](CN7C[C@@H](C)CC[C@H]7[C@@]6(C)O)[C@]5(O)C[C@@]42O[C@@]13O	106% (inactive)	102% (inactive)	97.9% (inactive)	-56.5% (active)	110% (inactive)	94% (inactive)	89.9% (inactive)	138% (inactive)	136% (inactive)	92.7% (inactive)	130% (inactive)	108% (inactive)	116% (inactive)	100% (inactive)	111% (inactive)	102% (inactive)	102% (inactive)			
O=NN(c1ccccc1)c1ccccc1	98.3% (inactive)	95% (inactive)	94.1% (inactive)		102% (inactive)	96% (inactive)	105% (inactive)	103% (inactive)	113% (inactive)	86.2% (inactive)	98.9% (inactive)	98.3% (inactive)	100% (inactive)	102% (inactive)	106% (inactive)	96% (inactive)	106% (inactive)	88.1% (inactive)	105% (inactive)	110% (inactive)
C[N+]12CCC34C5=CC(=O)C(=O)C=C5[N+]5(C)C(=O)CC6OCC=C(C1)C(CC32)C6C45 (stereo not given)	117% (inactive)	98.6% (inactive)	98.5% (inactive)	102% (inactive)	105% (inactive)	106% (inactive)	112% (inactive)	102% (inactive)	97.6% (inactive)	99.4% (inactive)	97.6% (inactive)	93.1% (inactive)	111% (inactive)	93% (inactive)	97.5% (inactive)	113% (inactive)	118% (inactive)			
N#Cc1ccc(Cl)cc1	111% (inactive)	109% (inactive)	119% (inactive)	105% (inactive)	122% (inactive)	103% (inactive)	108% (inactive)	117% (inactive)	99.4% (inactive)	115% (inactive)	108% (inactive)	120% (inactive)	108% (inactive)	113% (inactive)	108% (inactive)	104% (inactive)	106% (inactive)			117% (inactive)
CCCCCCCCCCCCCCCC[N+](C)(C)C	-83.6% (active) and 20.7% (inactive)	-54.8% (active) and 46.7% (inactive)	-70% (active) and 60.7% (inactive)	-76.6% (active) and -23.9% (active)	-84% (active) and 0.102% (active)		-83.5% (active) and 4.56% (active)	-91.4% (active) and 15.9% (inactive)	-70% (active) and 9.42% (active)	-76.5% (active) and 13.8% (inactive)	-76.5% (active) and -8.58% (active)	-31.9% (active)	-57.5% (active) and -3.48% (active)	-65.5% (active) and 10.1% (inactive)	-67.3% (active) and -8.94% (active)	61.2% (inactive)	-87.8% (active) and -43.2% (active)		-57.9% (active) and -39.7% (active)	
CC1=C2[C@H]3OC(=O)[C@@H](C)[C@@H]3CC[C@@]2(C)C=CC1=O	54.5% (inactive)	92% (inactive)	85.8% (inactive)	111% (inactive)	116% (inactive)		106% (inactive)	109% (inactive)	110% (inactive)	87.3% (inactive)	112% (inactive)		107% (inactive)	106% (inactive)	83.3% (inactive)		120% (inactive)		123% (inactive)	96.7% (inactive)
O=S(=O)(c1ccc(O)cc1)c1ccccc1O		104% (inactive)	111% (inactive)	101% (inactive)	105% (inactive)	112% (inactive)		111% (inactive)	98% (inactive)	113% (inactive)	98.9% (inactive)	117% (inactive)	97.3% (inactive)	112% (inactive)	103% (inactive)	111% (inactive)		100% (inactive)		112% (inactive)
CC1(C)N=C(N)N=C(N)N1c1ccc(CCC(=O)Nc2ccc(S(=O)(=O)F)cc2)cc1		65.3% (inactive)		47.1% (inactive)	14.5% (inactive)	18.9% (inactive)	21.3% (inactive)	28.1% (inactive)	12.9% (inactive)	47% (inactive)	76.4% (inactive)	47.3% (inactive)	25.1% (inactive)	40.3% (inactive)	28.7% (inactive)	41.1% (inactive)	35.9% (inactive)		23.6% (inactive)	28.8% (inactive)
O=[N+]([O-])c1ccc(CI)cc1	101% (inactive)	94.6% (inactive)	106% (inactive)		101% (inactive)	101% (inactive)	94% (inactive)	105% (inactive)	12.3% (inactive)	85.6% (inactive)	102% (inactive)		84% (inactive)	110% (inactive)	56.9% (inactive)	80.9% (inactive)	71.6% (inactive)			88.8% (inactive)
N#CC(C#N)=C(C#N)C#N	106% (inactive)	101% (inactive)	103% (inactive)	108% (inactive)	106% (inactive)		101% (inactive)	110% (inactive)	108% (inactive)	108% (inactive)	106% (inactive)	111% (inactive)	96% (inactive)		93.7% (inactive)	97.8% (inactive)	102% (inactive)			114% (inactive)
COCC1OC2OC3C(COC)OC(OC4C(COC)OC(OC5C(COC)OC(OC6C(COC)OC(OC7C(COC)OC(OC8C(COC)OC(OC1C(O)C2O)C(O)C8O)C(O)C7O)C(O)C6O)C(O)C5O)C(O)C4O)C(O)C3O (stereo not given) (tested in a mixture with another compound)	102% (inactive)	102% (inactive)	134% (inactive)		109% (inactive)	109% (inactive)	139% (inactive)	113% (inactive)	99.5% (inactive)	127% (inactive)	115% (inactive)	129% (inactive)	105% (inactive)	111% (inactive)	111% (inactive)	117% (inactive)	105% (inactive)		109% (inactive)	127% (inactive)
N#CCCc1ccccc1	104% (inactive)	95.4% (inactive)	105% (inactive)		112% (inactive)		106% (inactive)	119% (inactive)	108% (inactive)	113% (inactive)	107% (inactive)	114% (inactive)	106% (inactive)	108% (inactive)	96.2% (inactive)	95% (inactive)	106% (inactive)		95.3% (inactive)	109% (inactive)
CC(Oc1ccc(-c2ccccc2)cc1)C(=O)O (stereo not given)	106% (inactive)	95.5% (inactive)	102% (inactive)		103% (inactive)	96.5% (inactive)	101% (inactive)	113% (inactive)	112% (inactive)		108% (inactive)		105% (inactive)	102% (inactive)	99.6% (inactive)	99.2% (inactive)	102% (inactive)		99.8% (inactive)	102% (inactive)
CC[C@H](C)[C@H](NC(=O)[C@H]1CCCCN1C)C(=O)N(C)[C@H](CCc1nc(C(=O)N[C@@H](Cc2ccccc2)C[C@H](C)C(=O)O)cs1)C(C)C	29.9% (inactive)	31% (inactive)	49.9% (inactive)	12.6% (inactive)	8.77% (active)		31.8% (inactive)	9.58% (active)	6.62% (active)	78.4% (inactive)	11.2% (inactive)	31.8% (inactive)	20.9% (inactive)	-1.24% (active)	-12.9% (active)	53.4% (inactive)	4.31% (active)		-6.97% (active)	
O=[N+]([O-])c1ccc(P(=O)(O)O)cc1	105% (inactive)	97.6% (inactive)	101% (inactive)		103% (inactive)		96% (inactive)	110% (inactive)	108% (inactive)	92.6% (inactive)	109% (inactive)	103% (inactive)	106% (inactive)	96% (inactive)	103% (inactive)	111% (inactive)	96.1% (inactive)	85% (inactive)	92.3% (inactive)	103% (inactive)
